Experimental findings from the supplement of paper PMC10981050 are described below.

Several values for one entry are separate records, joined by “and”; a condition that tells them apart may be missing. Equal entries are not always repeated.

Holding throughout (assay): cell viability relative to vehicle control; higher = less cytotoxic
What all share (settings): 10 µM

Test [1] relates to K562. In short, it runs like this: (§1)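 Each screen used CRISPR-edited mutant and wild-type clones from four leukaemia lines. Compounds were acoustically dispensed at a single 10 µM dose, and CellTiter-Glo luminescence was read after 48 h with the supernatant first removed. Viability was analysed in Genedata Screener and given as percent of the on-plate vehicle control.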
For test [2], the system named is MARIMO. In short, it runs like this:
as §1

For test [3], the system named is MOLM14. The essentials:
as §1

Test [4] deals with OCI-AML2. The essentials:
as §1

What is called cell viability is a read-out of living cells in per cent, often relative to untreated cells.

Turning to `COc1ccc(-c2ccc3c(N4CCOC[C@@H]4C)nc(N4CCOC[C@@H]4C)nc3n2)cc1CO`, the cell viability was 39.7% and 40.4% in test [1] (SRSF2 genotype: SRSF2 P95H/wt); 35.5% in test [1] (SRSF2 genotype: SRSF2 wt/wt); 54.4% in test [2] (SRSF2 genotype: SRSF2 P95H/wt); 46.2% in test [2] (SRSF2 genotype: SRSF2 wt/wt); 30.4% in test [3] (SRSF2 genotype: SRSF2 P95H/wt); 26.2% in test [3] (SRSF2 genotype: SRSF2 wt/wt). The results for the cell viability in test [4] (SRSF2 genotype: P95H/wt) and in test [4] (SRSF2 genotype: wt/wt) were 26.5% and 27.7%, respectively.
For `CC1(C)C2CCC1(C)C(O)C2` (stereo not given) [Borneol], the cell viability in test [1] (SRSF2 genotype: SRSF2 P95H/wt) is 101% and 89.9%; in test [1] (SRSF2 genotype: SRSF2 wt/wt), 94.2%; in test [2] (SRSF2 genotype: SRSF2 P95H/wt) it was 89.7%; in test [2] (SRSF2 genotype: SRSF2 wt/wt), 99.5%; in test [3] (SRSF2 genotype: SRSF2 P95H/wt) it was 97.5%; in test [3] (SRSF2 genotype: SRSF2 wt/wt), 99.5%. Also, the cell viability amounted to 87.9% in test [4] (SRSF2 genotype: P95H/wt) and 105% in test [4] (SRSF2 genotype: wt/wt).
Regarding `Fc1ccc2c(/C=C/c3nn[nH]n3)c[nH]c2c1`, the cell viability was 100% and 102% in test [1] (SRSF2 genotype: SRSF2 P95H/wt); 98.6% in test [1] (SRSF2 genotype: SRSF2 wt/wt); 104% in test [2] (SRSF2 genotype: SRSF2 P95H/wt); 102% in test [2] (SRSF2 genotype: SRSF2 wt/wt); 94.2% in test [3] (SRSF2 genotype: SRSF2 P95H/wt); 96.3% in test [3] (SRSF2 genotype: SRSF2 wt/wt). Besides, the figures for the cell viability in test [4] (SRSF2 genotype: P95H/wt) and in test [4] (SRSF2 genotype: wt/wt) were 102% and 108%, respectively.
For the compound `CCCCNc1cc(C(=O)O)cc(S(N)(=O)=O)c1Oc1ccccc1` [Bumetanide], the cell viability in test [1] (SRSF2 genotype: SRSF2 P95H/wt) was 105% and 102%; in test [1] (SRSF2 genotype: SRSF2 wt/wt), 102%; in test [2] (SRSF2 genotype: SRSF2 P95H/wt), 96.5%; in test [2] (SRSF2 genotype: SRSF2 wt/wt), 108%; in test [3] (SRSF2 genotype: SRSF2 P95H/wt), 105%; in test [3] (SRSF2 genotype: SRSF2 wt/wt) it was 101%. Moreover, the results for the cell viability in test [4] (SRSF2 genotype: P95H/wt) and in test [4] (SRSF2 genotype: wt/wt) were 99.9% and 110%, respectively.
In the case of `CC=C(C)C(=O)O` [Tiglic acid], the cell viability in test [1] (SRSF2 genotype: SRSF2 P95H/wt) was 102% and 106%; in test [1] (SRSF2 genotype: SRSF2 wt/wt), 109%; in test [2] (SRSF2 genotype: SRSF2 P95H/wt), 101%; in test [2] (SRSF2 genotype: SRSF2 wt/wt), 103%; in test [3] (SRSF2 genotype: SRSF2 P95H/wt), 102%; in test [3] (SRSF2 genotype: SRSF2 wt/wt) it was 109%. The results for the cell viability in test [4] (SRSF2 genotype: P95H/wt) and in test [4] (SRSF2 genotype: wt/wt) were 110% and 98%, respectively.
As for `CC(C)c1cc(C(C)C)c(CC(=O)NS(=O)(=O)Oc2c(C(C)C)cccc2C(C)C)c(C(C)C)c1` [Avasimibe (CI-1011)], the cell viability is 79.7% and 76.5% in test [1] (SRSF2 genotype: SRSF2 P95H/wt); 64.5% in test [1] (SRSF2 genotype: SRSF2 wt/wt); 80.8% in test [2] (SRSF2 genotype: SRSF2 P95H/wt); 92.2% in test [2] (SRSF2 genotype: SRSF2 wt/wt); 68.6% in test [3] (SRSF2 genotype: SRSF2 P95H/wt); 78.6% in test [3] (SRSF2 genotype: SRSF2 wt/wt). Moreover, the figures for the cell viability in test [4] (SRSF2 genotype: P95H/wt) and in test [4] (SRSF2 genotype: wt/wt) were 92.5% and 84.8%, respectively.
Take `COC[C@H](NC(=O)c1cnc(C)s1)C(=O)N[C@@H](COC)C(=O)N[C@@H](Cc1ccccc1)C(=O)[C@@]1(C)CO1` [Oprozomib (ONX 0912)]: the cell viability was 0.73% and 1.14% in test [1] (SRSF2 genotype: SRSF2 P95H/wt); 1.05% in test [1] (SRSF2 genotype: SRSF2 wt/wt); 0.37% in test [2] (SRSF2 genotype: SRSF2 P95H/wt); 0.74% in test [2] (SRSF2 genotype: SRSF2 wt/wt); 0.16% in test [3] (SRSF2 genotype: SRSF2 P95H/wt); 0.2% in test [3] (SRSF2 genotype: SRSF2 wt/wt). Besides, the cell viability in test [4] (SRSF2 genotype: P95H/wt) worked out at 0.2%; in test [4] (SRSF2 genotype: wt/wt) it was 0.17%.
Regarding `Cn1c(=O)c2[nH]cnc2n(C)c1=O` [Aminophylline (Truphylline)], the cell viability in test [1] (SRSF2 genotype: SRSF2 P95H/wt) is 91.1% and 89.1%; in test [1] (SRSF2 genotype: SRSF2 wt/wt), 89.2%; in test [2] (SRSF2 genotype: SRSF2 P95H/wt) it was 83.4%; in test [2] (SRSF2 genotype: SRSF2 wt/wt), 95.7%; in test [3] (SRSF2 genotype: SRSF2 P95H/wt), 86.8%; in test [3] (SRSF2 genotype: SRSF2 wt/wt), 89.8%. In addition, the figures for the cell viability in test [4] (SRSF2 genotype: P95H/wt) and in test [4] (SRSF2 genotype: wt/wt) were 88.9% and 102%, respectively.
For `CC(C)NC(=O)COc1cccc(-c2nc(Nc3ccc4[nH]ncc4c3)c3ccccc3n2)c1`, the cell viability was 73.5% and 97.8% in test [1] (SRSF2 genotype: SRSF2 P95H/wt); 84.7% in test [1] (SRSF2 genotype: SRSF2 wt/wt); 68.6% in test [2] (SRSF2 genotype: SRSF2 P95H/wt); 72.4% in test [2] (SRSF2 genotype: SRSF2 wt/wt); 93.6% in test [3] (SRSF2 genotype: SRSF2 P95H/wt); 89.8% in test [3] (SRSF2 genotype: SRSF2 wt/wt). In addition, the cell viability in test [4] (SRSF2 genotype: P95H/wt) was determined as 110%; in test [4] (SRSF2 genotype: wt/wt), 87.8%.
For `NC(=O)N1CCC(CC(=O)N2CCC([C@H]3c4ncc(Br)cc4CCc4cc(Cl)cc(Br)c43)CC2)CC1`, the cell viability in test [1] (SRSF2 genotype: SRSF2 P95H/wt) was 49.1% and 62.3%; in test [1] (SRSF2 genotype: SRSF2 wt/wt), 52.4%; in test [2] (SRSF2 genotype: SRSF2 P95H/wt), 44.8%; in test [2] (SRSF2 genotype: SRSF2 wt/wt), 45.7%; in test [3] (SRSF2 genotype: SRSF2 P95H/wt), 37.4%; in test [3] (SRSF2 genotype: SRSF2 wt/wt) it was 35.7%. Also, the cell viability in test [4] (SRSF2 genotype: P95H/wt) amounted to 38%; in test [4] (SRSF2 genotype: wt/wt) it was 32%.
